Only some compounds are listed: those with a hit (about 3.4% of all), similar ones and a draw of the others.
GPR151 ag – human GPR151 activation. Q8TDV0. PathHunter beta-arrestin GPR151 cells, luminescence. activation, % at 11.2 µM. actives 1% (n = 650,000). AID 1508602; in the data active = activation above about 4.9%
Target sequence (Q8TDV0 whole entry, looked up): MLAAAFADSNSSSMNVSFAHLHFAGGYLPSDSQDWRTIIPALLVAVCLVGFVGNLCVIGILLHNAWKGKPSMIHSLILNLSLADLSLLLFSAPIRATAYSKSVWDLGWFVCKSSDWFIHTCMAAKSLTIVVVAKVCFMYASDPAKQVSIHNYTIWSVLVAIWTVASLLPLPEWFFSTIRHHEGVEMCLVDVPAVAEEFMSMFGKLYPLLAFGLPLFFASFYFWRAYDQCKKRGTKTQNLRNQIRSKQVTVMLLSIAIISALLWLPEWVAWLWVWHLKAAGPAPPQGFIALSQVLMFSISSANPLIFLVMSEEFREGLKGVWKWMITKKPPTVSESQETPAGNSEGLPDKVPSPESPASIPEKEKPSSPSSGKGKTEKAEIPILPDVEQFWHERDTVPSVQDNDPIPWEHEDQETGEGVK
MITF primary – inhibitors of human MITF. O75030. AlphaScreen MITF homodimerization, bead proximity signal. inhibition, % at 2.6 µM. actives 0.91% (n = 650,000); in the data active = inhibition above about 50%
TEAD-YAP block – TEAD-YAP interaction inhibition; HEK-TIYL cells, TEAD-Gal4/YAP UAS-luciferase luminescence; inhibition, % at 9.12 µM; actives 1.4% (n = 640,000); in the data active = inhibition above about 32%
FBW7 act – activators of human E3 ligase FBW7. Q969H0. AlphaScreen FBW7–phospho-cyclin E peptide binding, activator screen. normalized activity (activation), % at 26.1 µM. actives 0.13% (n = 650,000); in the data active = normalized activity above about 1.9%;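 also: purified mutant Fbw7 with reduced substrate affinity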
GPR151 conf act – confirmation of human GPR151 activators; shares compounds with GPR151 ag; GPR151 PathHunter beta-arrestin cells, luminescence, 90 min; % of EA-reagent control over plate median; activation, % at 11.2 µM; 6,700 tested, under 10 active;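 active = mean percent activation across replicates above the confirmation screen cutoff of 4.91%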
GPR119 ag – counter-screen for GPR151 activators: effect on human GPR119; shares compounds with GPR151 ag; GPR119 PathHunter beta-arrestin cells, luminescence, 90 min; 0 = compound-well median, 100 = enzyme-acceptor control; activation, % at 11.2 µM; actives 0.3% (n = 6,700);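 active = mean percent activation in the counterscreen above 29.09%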;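 also: counterscreen on off-target GPR119 to flag nonselective hits from the GPR151 activator screen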
Each line names hits and unclear results; the compound was inactive in the other large screens (follow-up assays come after a bar, where shown).

Oc1c(Cl)cc(Br)cc1/C=N/Nc1ncc(F)c(N2CCOCC2)n1	none
CCc1nc(N)c(C#N)c(-c2ccc([N+](=O)[O-])cc2)c1C	GPR151 ag 5.3 | GPR151 conf act inactive | GPR119 ag inactive
COC(=O)C(CC(C)C)NC(=O)CSC1=NC(=O)C(c2ccccc2)C(=O)N1 (configuration not stated)	GPR151 ag 5.6 | GPR151 conf act inactive | GPR119 ag inactive
CN(C)c1ccc(C2NC(=S)NC3=C2N2CCC3CC2)cc1 (configuration not stated)	none
c1csc(-c2cnn3ccc(Nc4ccc(N5CCOCC5)cc4)nc23)c1	none
Cc1cc(N(C)C)nc(N2CCC(C(=O)NCc3cccs3)CC2)n1	none
CCOC(=O)N1CCN(C(=O)CSc2ccc(-c3cccnc3)nn2)CC1	GPR151 ag 4.9 | GPR151 conf act inactive | GPR119 ag inactive
O=C(C[n+]1cccc2ccccc21)c1ccc(Br)cc1	GPR151 ag 15.3 | GPR151 conf act inactive | GPR119 ag inactive
CC(=O)/C=C/c1ccc(OC(F)F)cc1	GPR151 ag 6.0 | GPR151 conf act inactive | GPR119 ag inactive
COc1ccc(-c2nc(NCCCN3CCCC3=O)c3ncn(-c4ccccc4)c3n2)cc1	none
O=C(CCCn1cccc1)Nc1ccc(F)cc1F	GPR151 ag 6.7 | GPR151 conf act inactive | GPR119 ag inactive
Cc1cccc(-n2cnc3cc(C(=O)NCc4ccc5c(c4)OCO5)ccc32)c1	GPR151 ag 7.0 | GPR151 conf act inactive | GPR119 ag inactive
c1ccc2cc(CN3CCN(Cc4c[nH]c5ccccc45)CC3)ccc2c1	none
COc1ccc(C2=NN(C(=O)c3cc(OC)c(OC)c(OC)c3)C(c3ccc(OC)c(OC)c3)C2)cc1OC (configuration not stated)	none
COC(c1ccc2c(c1)CN(C(=O)c1nc3ncccn3n1)CCO2)C1CCCCC1 (configuration not stated)	GPR151 ag 9.5 | GPR151 conf act inactive | GPR119 ag inactive
CC(C)CC(=O)N1CCC(c2nc3c(nnn3Cc3cccc(F)c3)c(=O)[nH]2)CC1	GPR151 ag 5.6 | GPR151 conf act inactive | GPR119 ag inactive
O=C(/C=C/c1cccc(F)c1)N1CCC(n2c(C3CCC3)nc3cccnc32)CC1	none
O=C1NCC2=C1C(c1ccccc1O)Nc1ccccc1N2 (configuration not stated)	GPR151 ag 9.2 | GPR151 conf act inactive | GPR119 ag inactive
CS(=O)(=O)N(CC(=O)Nc1cccc(Cl)c1)c1ccccc1	none
COc1cccc(C2=NN3C(C2)c2cccc(OC)c2OC3c2cccc(Cl)c2)c1 (configuration not stated)	none
O=C(N=Nc1c(O)[nH]c2ccc([N+](=O)[O-])cc12)c1cncc(Br)c1	none
CCCCC(=O)N1CCc2cc(OC)c(OC)cc2C1COc1ccc(CC)cc1 (configuration not stated)	none
COc1cc(OC)nc(Oc2cccc(C)c2/C=N/NC(=O)c2ccccn2)n1	GPR151 ag 6.0 | GPR151 conf act inactive | GPR119 ag inactive
Cc1cc(NC(=O)C(C)N(c2ccc(Cl)cc2)S(C)(=O)=O)ccc1Br (configuration not stated)	GPR151 ag 6.4 | GPR151 conf act inactive | GPR119 ag inactive
COc1ccc(CCN2C(=O)NC(NC(C)=O)(C(F)(F)F)C2=O)cc1OC (configuration not stated)	GPR151 ag 5.0 | GPR151 conf act inactive | GPR119 ag inactive
NC(=O)c1ccccc1NC(=O)c1ccc(-c2ccccc2)cc1	none
CC1CCN(C(=O)C2CCN(Cc3ccccc3O)CC2)CC1	none
Cc1ccc(CN2CCNC(=O)C2CC(=O)NCc2cc(C(F)(F)F)ccc2F)cc1 (configuration not stated)	GPR151 ag 6.5 | GPR151 conf act inactive | GPR119 ag inactive
COc1ccc(CCNCC(=O)N2c3ccccc3C(C)CC2(C)C)cc1 (configuration not stated)	none
COc1cccc(CN2CCN(Cc3cc(Cl)c(O)c(OC)c3)CC2CCO)c1 (configuration not stated)	GPR151 ag 6.3 | GPR151 conf act inactive | GPR119 ag inactive
Cc1sc(NC(=O)COc2ccccc2)c(C(N)=O)c1C	none
CCCN1C(=O)/C(=C/c2ccc(O)c(OC)c2)SC1=S	GPR151 ag 5.1 | GPR151 conf act inactive | GPR119 ag inactive
O=C(Cn1cc2c(n1)CCCC2)N1CCc2ccccc2C1	none
CCOC(=O)C1CCCN(c2c(NCCCc3ccccc3)c(=O)c2=O)C1 (configuration not stated)	none
CC1CCCC(NC(=O)CSc2ccsc2[N+](=O)[O-])C1C (configuration not stated)	none
CNC(=O)c1cc(F)ccc1Nc1cc(Nc2cccc(OC)c2)ncc1C(F)(F)F	GPR151 ag 9.3 | GPR151 conf act inactive | GPR119 ag inactive
CCN(c1ccccc1C)S(=O)(=O)c1nnc(NC(=O)c2ccc(F)cc2)s1	GPR151 ag 10 | GPR151 conf act inactive | GPR119 ag inactive
COc1ccc(C2C(C(N)=O)=C(C)Nc3nc(-c4cccc(Cl)c4)nn32)cc1 (configuration not stated)	none
CCC1CCCCN1C(=O)CCc1nnc(CCc2ccc(OC)cc2)o1 (configuration not stated)	none
Cc1sc2ncn(CC(=O)NCC(=O)NCc3ccccn3)c(=O)c2c1C	none
COc1ccc(C=O)cc1OC(=O)c1ccc(Cl)cc1[N+](=O)[O-]	none
Cn1nccc1Nc1nc(C(=O)Nc2ccccc2)cs1	GPR151 ag 5.6 | GPR151 conf act inactive | GPR119 ag inactive
Cc1cc(C)c2sc(=NC(=O)C3CC3)n(C)c2c1	none
CCOC(=O)c1c(NC(=O)c2ccccc2)sc2c1CCN(C(=O)OCC)C2	none
CCN(CC)C(=S)SCc1cn2cccc(C)c2n1	none
Cc1c(Cl)cccc1NC(=O)C(=O)NCC(O)c1ccccc1 (configuration not stated)	GPR151 ag 7.3 | GPR151 conf act inactive | GPR119 ag inactive
CCOc1ccc(NC(=O)C2c3cccc[n+]3CC(=O)N2c2ccccc2O)cc1 (configuration not stated)	GPR151 ag 5.1 | GPR151 conf act inactive | GPR119 ag inactive
COc1ccc2[nH]c(=O)c(CN(Cc3ccco3)S(=O)(=O)c3ccccc3)cc2c1	none
C/C(=N\NC(=O)c1cc2c(s1)CCCC2)c1ccccc1O	none
COc1ccc([N+](=O)[O-])cc1N=Cc1ccc(C#N)cc1	GPR151 ag 5.1 | GPR151 conf act inactive | GPR119 ag inactive
CCc1cccc(C)c1NC(=O)Cn1cnc2c(cnn2-c2ccc(OC)cc2)c1=O	GPR151 ag 6.9 | GPR151 conf act inactive | GPR119 ag inactive
O=C(CN1C(=O)COc2ccccc21)N(Cc1cccnc1)Cc1cccc(F)c1	none
O=[N+]([O-])c1ccc(-n2ccnc2)nc1-n1ccnc1	none
COc1ccc(OCC(=O)Nc2ccccc2CO)cc1	GPR151 ag 9.2 | GPR151 conf act inactive | GPR119 ag inactive
CCC(Sc1nc2cc(OC)c(OC)cc2c(=O)n1CCc1ccc(Cl)cc1)C(=O)Nc1cccc(Cl)c1 (configuration not stated)	none
Cc1ccc(CNC(=O)C(=O)NCc2ccc(Cl)cc2)cc1	none
COc1cccc(CNC(=O)c2ccc3nc(-c4ccc(C)cc4)c(-c4ccc(C)cc4)nc3c2)c1	none

Assay outcomes from PubChem BioAssay.
